Reference: PubChem BioAssay
Several values for one entry are separate records, joined by “and”; a condition that tells them apart may be missing. Equal entries are not always repeated. Activity calls are given as the source filed them. Unless noted, the rule behind the calls is not given here.

Tests used:
[1] = HepG2 liver cancer cell viability effects, profiling panel, resazurin fluorescence, 24 h, PK04 Diversity Set (AID 1172); details: higher = more signal; note: test concentration not given here
[2] = basal S. cerevisiae growth modulation, no modifier, primary screen, OD600, strain BY4716, 24 h, basal condition (AID 1173); details: OD600, 24 h, higher = more signal, called active from +8 up or from −8 down
[3] = MM1S myeloma cell viability, profiling panel, resazurin fluorescence, basal, 24 h, PK04 Diversity Set (AID 1174); details: higher = more signal, called active from +8 up or from −8 down;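 note: MM1S multiple myeloma cell line; test concentration not given here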
[4] = biological target: Dihydroorotate dehydrogenase (quinone), mitochondrial (Plasmodium falciparum (isolate 3D7)) (UniProt Q08210); test: PfDHODH enzyme inhibitors, primary screen, biochemical, C-terminal His tag, absorbance 600 nm (AID 1175); details: DCIP absorbance 600 nm, higher = more signal, called active from +8 up or from −8 down;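 note: recombinant parasite enzyme with a five histidine tag at its C terminus; test concentration not given here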
[5] = P. aeruginosa biofilm formation inhibitors, primary screen, strain PAO1, LB-PBS medium, absorbance 600 nm (AID 1176); note: test concentration not given here; details: P. aeruginosa PAO1 growth/biofilm, A600, 12 h; higher = more signal
[6] = S. cerevisiae RM11-1a growth modifiers, primary screen, strain RM11-1a, OD600, basal, 24 h (AID 1177); details: OD600, 24 h, higher = more signal, called active from +8 up or from −8 down;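 note: cultures grown under basal conditions with no added stressor; test concentration not given here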
[7] = E. coli acrAB mutant growth effects, primary screen, E. coli filamentation inducers, strain DRC39, OD650, 24 h (AID 1178); details: higher = more signal, called active from +8 up or from −8 down;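 note: growth measured as culture turbidity by optical density at 650 nm; test concentration not given here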
[8] = E. coli acrAB mutant growth effects, primary screen, E. coli filamentation inducers, strain DRC39, OD650, 48 h (AID 1179);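 note: screen aims at cell division blockers that make cells filament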; details: E. coli DRC39 delta-acrAB growth, higher = more signal, called active from +8 up or from −8 down
[9] = RPMI8226 myeloma cell viability, profiling panel, resazurin fluorescence, basal, 24 h, PK04 Diversity Set (AID 1180); details: higher = more signal;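 note: RPMI8826 multiple myeloma cell line at 5000 cells per well; test concentration not given here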
[10] = biological target: E3 ubiquitin-protein ligase XIAP (Homo sapiens) (UniProt P98170); test: XIAP binders, primary screen, biophysical, small-molecule microarray, fluorescence 635 nm (AID 1181); details: small-molecule microarray binding, higher = more signal;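 note: score merges 667 nm emission and signal to noise over triplicate slides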
Sequence of E3 ubiquitin-protein ligase XIAP (Homo sapiens) (P98170 whole entry, looked up): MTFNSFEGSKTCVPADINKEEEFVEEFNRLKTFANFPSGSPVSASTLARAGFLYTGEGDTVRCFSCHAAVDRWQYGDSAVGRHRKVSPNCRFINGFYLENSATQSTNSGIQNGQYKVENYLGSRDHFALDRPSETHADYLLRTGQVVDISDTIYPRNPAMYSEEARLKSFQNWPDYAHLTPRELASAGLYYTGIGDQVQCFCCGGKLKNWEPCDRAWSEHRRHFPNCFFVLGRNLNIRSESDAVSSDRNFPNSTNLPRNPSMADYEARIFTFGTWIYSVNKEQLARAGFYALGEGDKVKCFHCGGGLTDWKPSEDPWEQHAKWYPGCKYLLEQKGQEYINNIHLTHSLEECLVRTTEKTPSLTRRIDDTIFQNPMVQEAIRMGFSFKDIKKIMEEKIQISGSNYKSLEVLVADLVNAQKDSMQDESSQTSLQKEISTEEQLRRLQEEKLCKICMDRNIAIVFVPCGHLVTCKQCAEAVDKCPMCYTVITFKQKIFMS

Sequence of Dihydroorotate dehydrogenase (quinone), mitochondrial (Plasmodium falciparum (isolate 3D7)) (Q08210 whole entry, looked up): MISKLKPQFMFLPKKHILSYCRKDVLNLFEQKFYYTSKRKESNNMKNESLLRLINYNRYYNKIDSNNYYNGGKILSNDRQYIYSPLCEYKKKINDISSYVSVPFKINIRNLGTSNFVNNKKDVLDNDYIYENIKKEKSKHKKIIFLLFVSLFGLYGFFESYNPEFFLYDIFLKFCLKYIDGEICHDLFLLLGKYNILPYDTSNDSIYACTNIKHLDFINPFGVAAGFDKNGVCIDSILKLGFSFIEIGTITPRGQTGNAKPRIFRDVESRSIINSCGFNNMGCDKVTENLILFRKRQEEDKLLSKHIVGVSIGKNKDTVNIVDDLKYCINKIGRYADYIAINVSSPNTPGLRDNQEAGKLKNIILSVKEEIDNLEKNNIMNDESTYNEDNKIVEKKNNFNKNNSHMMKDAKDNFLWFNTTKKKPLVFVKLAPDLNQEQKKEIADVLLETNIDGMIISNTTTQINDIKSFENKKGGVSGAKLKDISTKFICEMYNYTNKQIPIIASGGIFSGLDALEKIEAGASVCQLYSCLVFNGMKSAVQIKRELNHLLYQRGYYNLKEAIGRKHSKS

Row | SMILES | z-score [1] | z-score [2] | z-score [3] | composite z-score [4] | z-score [5] | z-score [6] | z-score [7] | z-score [8] | z-score [9] | composite z-score [10]
1 | O=c1n(-c2ccccc2)c(=O)n2n1CC[C@@H]1C(=NOC[C@@H](O)COCc3ccco3)[C@H]3O[C@H]3[C@@H](O)[C@@H]12 | -0.618 and -0.581 | -0.428 (inactive) and 0.804 (inactive) | 0.467 (inactive) and -0.453 (inactive) | -2.79 (inactive) and 0.389 (inactive) | 0.413 (inactive) and -0.455 (inactive) | -0.37 (inactive) and 0.962 (inactive) | -0.417 (inactive) and 0.0343 (inactive) | -0.802 (inactive) and -0.756 (inactive) | 0.0942 and -0.433 | -0.0085 and -0.434
2 | CCCCN1CC=CC23O[C@@H]4C=CCCOC(=O)C4[C@H]2C(=O)N(C(C)CO)[C@@H]3C1=O (stereo not given in full) | 0.169 and -0.388 | -0.288 (inactive) and 1.12 (inactive) | -0.201 (inactive) and -0.715 (inactive) | -0.755 (inactive) and -2.42 (inactive) | 0.329 (inactive) and 0.137 (inactive) | -0.891 (inactive) and 1.05 (inactive) | 0.0926 (inactive) and -0.474 (inactive) | -0.25 (inactive) and -0.564 (inactive) | -0.157 and -0.53 | -0.0062 and 0.744
3 | CCCNC(=O)OC[C@H]1O[C@H](CCON=C(C)CCC(=O)OC[C@H]2O[C@H](C#Cc3ccccc3)C=C[C@@H]2Oc2ccc(C)cc2)C=C[C@@H]1Oc1ccc(OC)cc1 | 0.462 | 0.889 (inactive) | -0.0269 (inactive) | -0.754 (inactive) | -0.066 (inactive) | 0.432 (inactive) | 0.715 (inactive) | 0.565 (inactive) | 0.75 | 0.0408
4 | COC(=O)C1=C(C)N(Cc2ccccc2)C2=C3C(=O)CCC[C@@H]3[C@@](O)(C(=O)OC)C(=O)N2[C@@H]1c1ccccc1 | 0.444 and 0.105 | -2.18 (inactive) and -2.94 (inactive) | 0.478 (inactive) and 0.111 (inactive) | -0.13 (inactive) and -0.103 (inactive) | -0.847 (inactive) | -0.387 (inactive) and -0.728 (inactive) | 0.875 (inactive) and 0.548 (inactive) | 0.37 (inactive) and 0.0908 (inactive) | 0.74 and 0.619 | -0.0601 and -0.0118
5 | C=CCN(Cc1ccccc1)C(=O)C(c1cccs1)N(C(=O)/C=C\C(=O)O)c1ccc(CCO)cc1 (stereo not given) | -0.42 and -0.633 | 0.0593 (inactive) and -0.0181 (inactive) | -0.0351 (inactive) and -0.273 (inactive) | -0.866 (inactive) and -0.0473 (inactive) | -0.208 (inactive) and 0.233 (inactive) | 0.374 (inactive) and 0.514 (inactive) | 0.866 (inactive) and 0.736 (inactive) | 0.722 (inactive) and 0.609 (inactive) | 0.565 and -0.122 | -0.0987 and 0.035
6 | C=CCN(CCCCC)C(=O)C1N(C(C)(C)CO)C(=O)C2C(C(=O)O)C3C=CC21O3 (stereo not given) | -0.839 and -0.382 | 0.579 (inactive) and -0.295 (inactive) | -1.09 (inactive) and -0.64 (inactive) | 0.457 (inactive) and -0.446 (inactive) | -0.91 (inactive) and -1.08 (inactive) | -1.01 (inactive) and -1.15 (inactive) | -0.62 (inactive) and 0.193 (inactive) | -0.396 (inactive) and 0.2 (inactive) | -0.725 and -0.827 | -0.0387 and -0.245
7 | COC(=O)c1c2oc(c1C(=O)OC)C(=O)N[C@@H](Cc1ccccc1)Cn1cc(nn1)C1(CCCCC1)NC(=O)N[C@H](CO)CC2 | 1.61 and 1.46 | -4.6 (inactive) and 0.628 (inactive) | 0.74 (inactive) and 2.29 (inactive) | 0.338 (inactive) and 0.282 (inactive) | 1.33 (inactive) and 0.997 (inactive) | -0.0882 (inactive) and -0.376 (inactive) | 1.89 (inactive) and 0.153 (inactive) | 1.56 (inactive) and 0.279 (inactive) | 0.688 and 2.64 | 0.065 and -0.0187
8 | CO[C@@H]1COC(=O)CC=C[C@H](C)COC(=O)[C@H](C)NC(=O)CC=C[C@H]1C | 0.496 | 0.699 (inactive) | 0.859 (inactive) | 1.09 (inactive) | -0.531 (inactive) | 1.25 (inactive) | 0.365 (inactive) | -0.896 (inactive) | 0.74 | -0.0936
9 | COC(=O)C1=C(C)N(Cc2ccccc2)[C@]23O[C@](C(=O)OC)(C(=O)N2[C@@H]1c1ccccc1)[C@H]1CCCC(=O)[C@H]13 | -0.483 and -0.852 | -2.15 (inactive) and -0.0243 (inactive) | 0.167 (inactive) and 0.867 (inactive) | 0.149 (inactive) and -3.24 (inactive) | 0.39 (inactive) and -0.692 (inactive) | -0.186 (inactive) and -0.402 (inactive) | -0.321 (inactive) and -1.18 (inactive) | -0.204 (inactive) and -1.38 (inactive) | -0.327 and -0.466 | 0.0548 and -0.16
10 | C=CCN(CCCC)C(=O)C(c1cccs1)N(CCOCCO)C(=O)/C=C\C(=O)O (stereo not given) | -0.313 and -1.09 | -0.8 (inactive) and 0.678 (inactive) | -0.0247 (inactive) and -0.0815 (inactive) | -1.49 (inactive) and -0.811 (inactive) | 0.0126 (inactive) and 0.177 (inactive) | -1.34 (inactive) and -1.13 (inactive) | 0.423 (inactive) and 0.0136 (inactive) | 0.629 (inactive) and 0.633 (inactive) | 0.0517 and 0.181 | -0.352 and -0.234
11 | CC(C)OC(=O)C=C1C[C@@H](c2cccc(C(F)(F)F)c2)O[C@@H](c2cccc(C(F)(F)F)c2)O1 | -0.115 and 0.0158 | 0.308 (inactive) and 0.626 (inactive) | -1.7 (inactive) and 0.108 (inactive) | -2.02 (inactive) and -2.59 (inactive) | 0.834 (inactive) and 0.269 (inactive) | 0.69 (inactive) and -0.0601 (inactive) | -0.169 (inactive) and -0.948 (inactive) | 1.04 (inactive) and 0.509 (inactive) | -0.899 and 0.393 | -0.195 and 0.163
12 | C=CCN(CCCCC)C(=O)C(c1cccs1)N(C(=O)/C=C\C(=O)O)c1c(Cl)cccc1CO (stereo not given) | -0.939 and -0.559 | -0.69 (inactive) and -0.768 (inactive) | -0.18 (inactive) and -0.317 (inactive) | 0.401 (inactive) and 0.461 (inactive) | -0.0837 (inactive) and -0.677 (inactive) | -0.0138 (inactive) and -0.374 (inactive) | 0.246 (inactive) and 0.0068 (inactive) | 0.425 (inactive) and 0.212 (inactive) | -0.394 and -0.42 | -0.158 and -0.378
13 | C=CCN(CCCCC)C(=O)C1N(c2ccc(CCO)cc2)C(=O)C2C(C(=O)O)C3C=CC21O3 (stereo not given) | -0.572 and -0.506 | -0.058 (inactive) and 0.644 (inactive) | -0.933 (inactive) and -1.12 (inactive) | -0.0016 (inactive) and 0.598 (inactive) | 0.317 (inactive) and 0.606 (inactive) | -0.611 (inactive) and -0.297 (inactive) | -0.623 (inactive) and -0.0654 (inactive) | -0.689 (inactive) and -0.552 (inactive) | -0.871 and -1.15 | -0.193 and -0.0559
14 | C[N+](C)(C)CCCCNC(=O)[C@H]1C[C@H]2C(=O)N[C@@H](CCCC[N+](C)(C)C)C(=O)N2[C@H]1c1cccc(OCCO)c1 | -0.114 and -3.58 | 0.315 (inactive) and -0.201 (inactive) | -1.18 (inactive) and -1.75 (inactive) | -27.2 (active) and -30.4 (active) | 0.187 (inactive) and 0.23 (inactive) | 0.152 (inactive) and -0.406 (inactive) | -0.93 (inactive) and -1 (inactive) | -1.32 (inactive) and -1.66 (inactive) | -1.16 and -0.819 | 0.0159 and 0.136
15 | CC(C)C(=O)N[C@@H]1CCCN1C(=O)C=Cc1ccccc1 | -0.0786 | -1.17 (inactive) | -0.0492 (inactive) | -1.3 (inactive) | 0.286 (inactive) | -1.19 (inactive) | 0.595 (inactive) | -0.0803 (inactive) | 0.227 | -0.113
16 | CCC[C@@H]1C[C@@]1(CCC)[C@@H](NC(=O)c1ccc(-c2ccccc2)cc1)c1cccc(Cl)c1 | 0.791 and 0.395 | 0.0143 (inactive) and 1.49 (inactive) | -0.0393 (inactive) and -0.312 (inactive) | -0.824 (inactive) and 0.499 (inactive) | 1 (inactive) and 0.343 (inactive) | 0.38 (inactive) and 1.47 (inactive) | -0.505 (inactive) and -0.336 (inactive) | -0.61 (inactive) and -0.0929 (inactive) | 0.889 and -0.275 | -0.0305 and 0.0623
